High-throughput results from PubChem BioAssay.
EWS-Fli block: inhibitors of EWS/Fli oncoprotein transcriptional activity; 350,000 compounds, 0.67% hits; A673 NR0B1-luciferase reporter, viability-normalised; AID 651661; inhibition, % at 12.6 µM;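 active means mean inhibition of at least 50% after viability correction, with every replicate also passing that limit; inconclusive means mean reaches 50% but only one of two replicates passes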;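 further: firefly luciferase signal divided by Alamar Blue viability fluorescence both relative to DMSO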
KKLEB cytotox: CF airway cell cytotoxicity counter-screen; activity change (cytotoxicity), % at 5 µM; 360,000 compounds, 0.36% hits; KKLEB CF airway cells viability, ATPlite luminescence, overnight; active compounds read low; cells stimulated with P. aeruginosa culture filtrate; AID 602141;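 active means corrected activity change at or below -50% at 5 µM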
CF NFkB block: inhibitors of cystic fibrosis induced NF-kB | AID 588850 | 360,000 compounds, 0.86% hits | KKLEB NF-kB-GFP reporter, PAF-induced, GFP fluorescence overnight | inhibition, % at 5 µM;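 active means at least 50% inhibition at 5 µM, scaled per plate between neutral and stimulator controls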;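 further: PAF is a Pseudomonas aeruginosa culture filtrate used as stimulus; plate controls were PAF-stimulated DMSO wells for no effect and unstimulated DMSO wells for full effect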
HIF-2a inh: inhibitors of HIF-2a | AID 624352 | inhibition, % at 18.8 µM | 786-0 RCC cells HIF-2a reporter, luciferase luminescence, overnight | 360,000 compounds, 0.72% hits;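 active means inhibition of the luminescence signal of 40% or more relative to plate controls, in a single-dose primary screen at 18.75 µM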
PAX8 reporter: lowers PAX8-driven luciferase in RMG-I cells; 360,000 compounds, 1.2% hits; inhibition, % at 12.6 µM; RMG-I TPO-luciferase reporter, SteadyGlo, 24 h;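 active means mean replicate inhibition at least 60% with every replicate also reaching 60%; inconclusive means only one of the two criteria is met; inactive means mean below 60% and not all replicates reaching 60%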;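 further: luciferase light reporting Pax8 driven TPO promoter activity; plate controls were median of neutral control wells for no effect and mitoxantrone controls for full effect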
* hit, by the source's call; ? = inconclusive; . = no result given; ! = a repeat was not active. This is a sample that favours compounds with a hit; in the whole collection about 2.1% have one here.

SMILES	EWS-Fli block	KKLEB cytotox	CF NFkB block	HIF-2a inh	PAX8 reporter
CO[C@@H]1CN(C)C(=O)c2ccc(NC(=O)c3cccc(Oc4ccccc4)c3)cc2OC[C@H](C)NC[C@H]1C	69.9*	.	.	.	31.4
CN1C(=O)c2cc(NC(=O)C3CCCC3)ccc2OC[C@@H]2O[C@@H](CC(=O)NCc3ccccc3F)CC[C@H]21	-0.1	.	.	.	-15.2
N#Cc1c(NC(=O)/C=C/c2ccco2)sc2c1CCCC2	-8.8	-51.7*	62.5*	-301.6	-0.1
CC(C)C#Cc1ccc2c(c1)O[C@@H](CN(C)C(=O)c1cccc(F)c1)[C@H](C)CN([C@H](C)CO)S2(=O)=O	1.5	.	.	.	.
Cc1nn(C)cc1NC(=O)C[C@@H]1CC[C@@H]2[C@H](COc3ccc(NC(=O)Nc4cccc(Cl)c4)cc3C(=O)N2C)O1	-9.7	.	.	.	4.4
CCCNC(=O)N1C[C@H]2[C@@H](c3ccccc31)[C@H](CO)N2C(=O)C1CCOCC1	2.4	.	.	.	-14.6
Cc1ccc(N=C2SC(C(=O)Nc3ccc(OC(F)(F)F)cc3)C(N)=C2C(=O)Nc2c(C)cc(C)cc2C)cc1 (stereo unspecified)	.	-59.9*	72.1*	39.8	21.2
O=C(C[C@@H]1C=C[C@@H](NC(=O)Nc2ccc(F)cc2)[C@@H](CO)O1)NCc1cccc(F)c1	3.5	.	.	.	.
CC[n+]1ccccc1/C=C/c1ccc(N(C)C)cc1	23.6	9.3	-34.5	8.3	49.3
C/C=C/c1ccccc1[C@H]1[C@@H](C#N)N(c2nc(CC)cs2)[C@H]1CO	1.2	.	.	.	.
Cc1cc(C(=O)COC(=O)c2ccc[nH]c2=O)c(C)n1-c1ccccc1F	-33.0	-0.4	6.6	45.4*	-61.9
C[C@H]1CN([C@@H](C)CO)S(=O)(=O)c2ccc(C#CC3CC3)cc2O[C@@H]1CN(C)Cc1cncnc1	11.9	.	.	.	.
C[C@@H]1CN([C@@H](C)CO)S(=O)(=O)c2ccc(C#Cc3ccncc3)cc2O[C@@H]1CN(C)C(=O)C1CCCCC1	31.8	.	.	.	76.3*
C[C@@H]1CN([C@@H](C)CO)S(=O)(=O)c2ccc(-c3ccccc3)cc2O[C@H]1CN(C)S(=O)(=O)c1ccccc1F	10.4	.	.	.	63.4*
O=C(Nc1cc(F)ccc1F)N[C@@H]1C=C[C@@H](CC(=O)N2CCc3ccccc3C2)O[C@H]1CO	-1.9	.	.	.	14.5
C[C@H](CO)N1C[C@H](C)[C@@H](CN(C)S(=O)(=O)c2ccc(-c3ccccc3)cc2)OCc2cn(nn2)CCCC1=O	9.8	-6.2	-3.1	-3.9	76.1*!
Cc1ccc(S(=O)(=O)Nc2ccc3c(c2)C(=O)N([C@H](C)CO)C[C@H](C)[C@@H](CN(C)C(=O)c2ccccc2)OCCCC[C@H](C)O3)cc1	-3.1	.	.	.	54.2
C[C@H](CO)N1C[C@H](C)[C@H](CN(C)Cc2ccc(C(=O)O)cc2)Oc2ncc(C3=CCCC3)cc2C1=O	-7.6	.	.	.	9.6
CC(=O)NC(c1ccc(C(C)C)cc1)c1ccc2cccnc2c1O (stereo unspecified)	42.8	5.2	-8.0	11.9	94.9*
COc1ccc(F)cc1-c1cc(NC=O)c2ncc(-c3cc(OC)c(OC)c(OC)c3)n2c1	60.2*	4.4	26.4	-52.4	90.1*
CN1CCN(C(=O)C[C@@H]2C[C@@H]3c4cc(NC(=O)C5CCOCC5)ccc4O[C@@H]3[C@H](CO)O2)CC1	-1.0	.	.	.	-15.0
CC1=C(C)/C(=N\OS(=O)(=O)c2ccc(C)cc2)C=CC1=O	.	-36.4	71.5*	88.0*	63.4*
CC(=C\C(=O)O)/C(=C/c1ccc(C)o1)C(=O)O	3.8	6.9	6.5	11.8	76.0*
COc1cc(/C=C2\SC(=S)N(CCC(=O)N3CCCCC3)C2=O)cc(OC)c1OC	3.7	0.9	26.5	22.4	100.0*
CC(C)(C)c1nnc(NC(=O)CCS(=O)(=O)c2ccccc2)s1	-8.3	0.8	11.7	8.0	96.8*
SMILES	EWS-Fli block	KKLEB cytotox	CF NFkB block	HIF-2a inh	PAX8 reporter
C[C@@H]1CN([C@H](C)CO)S(=O)(=O)c2ccc(C#Cc3ccncc3)cc2O[C@H]1CN(C)S(=O)(=O)c1ccccc1	28.1	.	.	.	.
Cc1cc(C)c2nc(Cl)c(CN(Cc3ccco3)C(=O)Nc3ccccc3C)cc2c1	56.2*	-3.8	19.2	-15.9	.
C[C@H]1CN([C@@H](C)CO)C(=O)CCCn2nncc2CO[C@H]1CN(C)C(=O)Nc1ccc(-c2cccs2)cc1	-2.1	.	.	.	66.0*
COc1cc(C2c3[nH]c4ccccc4c3CC3COC(=O)N32)cc(OC)c1O (stereo unspecified)	64.4*	-24.6	36.4	12.0	.
CCC(=O)Nc1ccc(NC(=S)NC(=O)c2oc3ccccc3c2C)cc1	.	-15.6	1.3	-2.3	-7.6
CCCCn1c(N)c(-c2nc3ccccc3s2)c2c([N+](=O)[O-])nn(CC)c(=O)c21	.	-54.9*	44.9	1.2	.
O=C(O)CCC(=O)Nc1ccc(N=Nc2ccccc2)cc1	.	-0.4	8.1	5.4	.
C[C@@H]1CN([C@@H](C)CO)S(=O)(=O)c2ccc(/C=C/c3ccccc3)cc2O[C@H]1CN(C)C(=O)c1ccccc1	31.3	.	.	.	70.9*
C/C(=N\NC(=O)c1c[nH]c2ccccc12)c1ccccn1	6.6	-3.0	-13.1	-237.2	-52.1
COc1ccc(NC(=O)N(C)C[C@@H]2Oc3c(NS(=O)(=O)c4ccc(Cl)cc4)cccc3C(=O)N([C@H](C)CO)C[C@H]2C)cc1	-3.4	.	.	.	-4.6
O=C(NCCc1ccccc1)[C@@H]1[C@@H](CO)[C@@H]2Cn3c(cccc3=O)[C@@H]2N1Cc1ccccc1	1.8	.	.	.	.
CN(C)C(=O)c1cccc(-c2cc(NC=O)c3ncc(-c4ccc(F)cc4)n3c2)c1	4.2	-4.8	0.1	-50.2	24.2
CC12CCC(=O)C=C1C(O)CC1C2CCC2(C)C1CCC2(O)C(=O)CO (stereo unspecified)	-4.3	-3.3	2.8	17.3	-14.6
Cc1ccc(C)c(CSC2=NCCN2C(=O)Cc2ccc([N+](=O)[O-])cc2)c1	-3.4	-0.5	5.4	16.0	94.9*
C[C@H](CO)N1C[C@H](C)[C@H](CN(C)Cc2ccncc2)OCCCC[C@H](C)Oc2ccc(NC(=O)Nc3ccc(C(F)(F)F)cc3)cc2C1=O	10.1	.	.	.	70.7*
COC(=O)C[C@@H]1CC[C@@H]2[C@@H](COc3ccc(NC(=O)c4cccs4)cc3C(=O)N2C)O1	44.6	.	.	.	-6.6
C[C@@H]1CN([C@H](C)CO)S(=O)(=O)c2ccc(-c3ccccc3)cc2O[C@H]1CN(C)C(=O)c1ccccc1F	7.5	.	.	.	.
C[C@H]1CN([C@@H](C)CO)C(=O)Cc2cc(NC(=O)Nc3ccc(F)cc3)ccc2O[C@@H]1CN(C)Cc1ccc2c(c1)OCO2	-10.1	.	.	.	6.5
C[C@H]1CN([C@@H](C)CO)S(=O)(=O)c2ccc(-c3cccc(C#N)c3)cc2O[C@@H]1CN(C)C(=O)c1cccnc1	-2.2	.	.	.	.
CNC[C@H]1OCc2cnnn2CCCC(=O)N([C@H](C)CO)C[C@H]1C	5.4	.	.	.	.
COc1cccc(S(=O)(=O)N2CCCCN3[C@@H](CO)[C@@H](c4ccc(C#CCC(C)C)cc4)[C@@H]3C2)c1	18.2	.	.	.	86.1*
